We go through 14 compounds from PubChem BioAssay (EPA / NIEHS).

SMILES strings stand for the structures. Results filed as inconclusive are left out. The source made the active and inactive calls. How the source made its calls, unless noted: active means hit-call score of the fitted dose curve at least 0.9, where 1 is the maximum; inconclusive means response in the unintended direction; inactive means score below 0.9.

Test [1] is described as follows: BSK_3C_VCAM1: BioMAP Diversity Plus: 3C Assay for Vascular cell adhesion molecule 1 (VCAM1) Biomarker Activity (AID 2282999; active means hit-call score of the fitted dose curve at least 0.9, where 1 is the maximum; inactive means score below 0.9). Conditions: BioMAP 3C HUVEC, VCAM1 ELISA, cytokine-stimulated; actives raise or lower the signal. A digest of the protocol: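 Vascular primary endothelium (human umbilical vein) was exposed to chemicals and assayed 24 h later. VCAM-1 levels came from ELISA, with DMSO serving as baseline for bidirectional fitting.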
For orientation: ELISA stands for enzyme-linked immunosorbent assay.

The nature of test [2]: BSK_4H_Eotaxin3: BioMAP Diversity Plus: 4H Assay for Eotaxin 3 Biomarker Activity (AID 2283000; active means hit-call score of the fitted dose curve at least 0.9, where 1 is the maximum; inactive means score below 0.9;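 on outcome: CCL26 protein level quantified by ELISA in parallel with SRB cytotoxicity check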). As to conditions: primary human endothelial cells (HUVEC); actives raise or lower the signal. Put shortly: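 Eotaxin-3 (CCL26) levels were measured by ELISA in HUVEC primary cultures 24 h post-dosing. Gain or loss of signal was fitted in both directions, with DMSO serving as baseline and negative control.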

The target of test [3] is human Peroxisome Proliferator-activated Receptor alpha (PPARa), PPARA (gene 5465) (UniProt Q07869). Description: ATG_PPARa_TRANS: Attagene TRANS-FACTORIAL HepG2 Assay for human Peroxisome Proliferator-activated Receptor alpha (PPARa) (AID 2283001). Put shortly: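 Cells (HepG2) are transfected with multiple reporter transcription units, exposed to chemical for 24 h, then total RNA is reverse-transcribed and amplified. Labelled products are quantified by capillary electrophoresis; induction is referenced to DMSO.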

In test [4] the target is human Peroxisome Proliferator-activated Receptor delta (PPARd), PPARD (gene 5467) (UniProt Q03181). Description: ATG_PPARd_TRANS: Attagene TRANS-FACTORIAL HepG2 Assay for human Peroxisome Proliferator-activated Receptor delta (PPARd) (AID 2283002). A digest of the protocol: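 HepG2 cells transiently transfected with multiplexed GAL4-UAS reporter units and exogenous chimeric NR-Gal4 proteins; 24 h compound exposure. Reporter mRNA measured by RT-PCR, 6-FAM labelling, HpaI digestion and capillary electrophoresis; gain of signal versus DMSO.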

Read-out in test [5]: Intercellular Adhesion Molecule 1 (ICAM1), ICAM1 (gene 3383)
Description: BSK_3C_ICAM1: BioMAP Diversity Plus: 3C Assay for Intercellular Adhesion Molecule 1 (ICAM1) Biomarker Activity (AID 2283003; active means hit-call score of the fitted dose curve at least 0.9, where 1 is the maximum; inactive means score below 0.9). Conditions: primary human endothelial cells (HUVEC); actives raise or lower the signal. Put shortly:
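Chemicals are dosed onto primary human umbilical vein endothelium (3C system). After 24 h, ICAM-1 is measured by ELISA, and responses are fitted bidirectionally relative to DMSO.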

For test [6], the target named is human Retinoic Acid Receptor beta (RARb), RARB (gene 5915) (UniProt P10826). Nature of the test: ATG_RARb_TRANS: Attagene TRANS-FACTORIAL HepG2 Assay for human Retinoic Acid Receptor beta (AID 2283004). A digest of the protocol: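 HepG2 cells were transiently transfected with GAL4-UAS reporter units that report activity of exogenous chimeric NR-Gal4 proteins, then exposed to compound for 24 h. Reporter mRNA was quantified by RT-PCR with capillary electrophoresis fluorescence, as gain of signal over DMSO.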

Test [7] concerns the target Retinoic acid receptor alpha (Homo sapiens) (UniProt P10276). Nature of the test: ATG_RARa_TRANS: Attagene TRANS-FACTORIAL HepG2 Assay for human Retinoic Acid Receptor alpha (RARa) (AID 2283005).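 On AC50: potency for increased reporter signal meaning RARa activation over DMSO.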 A digest of the protocol:
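HepG2 cells transiently transfected with multiple reporter units expressing chimeric RARα-GAL4 fusion, with GAL4-UAS-driven reporters. After 24 h compound exposure, reporter mRNA induction quantified by RT-PCR and capillary electrophoresis with fluorescent labeling; gain-of-signal fitted relative to DMSO control.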

Test [8] in a line: BSK_3C_Proliferation: Cell Proliferation Assessment in the BioMAP Diversity Plus: 3C Assay (AID 2283006; active means hit-call score of the fitted dose curve at least 0.9, where 1 is the maximum; inactive means score below 0.9;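 on AC50: potency may reflect either rise or fall in cell number versus DMSO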). As to conditions: primary human endothelial cells (HUVEC). Put shortly: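 Cells (human umbilical vein endothelial, sub-confluent) receive test chemical; after 48 h they are fixed in 10% trichloroacetic acid, stained with 0.1% SRB and read at 560 nm. Activity is referenced to DMSO, fitting increases and decreases.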

For test [9], the target named is Peroxisome proliferator-activated receptor gamma (Homo sapiens) (UniProt P37231). Description: ATG_PPARg_TRANS: Attagene TRANS-FACTORIAL HepG2 Assay for human Peroxisome Proliferator-activated Receptor-gamma (PPARg) (AID 2283007). Put shortly: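 Gain-of-signal endpoint relative to DMSO, derived from reporter mRNA levels quantified by RT-PCR and capillary electrophoresis. Cells were HepG2 transiently expressing a chimeric NR-Gal4 construct with GAL4-UAS reporters, exposed to chemicals for 24 h.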

In test [10] the target is Nuclear receptor subfamily 1 group I member 2 (Homo sapiens) (UniProt O75469). Nature of the test: ATG_PXR_TRANS: Attagene TRANS-FACTORIAL HepG2 Assay for human Pregnane X Receptor (PXR) (AID 2283008). Put shortly:
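Transactivation by exogenous PXR–GAL4 fusion measured as reporter transcript induction after 24 h compound treatment of transfected human HepG2 cells. Read-out via RT-PCR and capillary electrophoresis of labelled fragments, fitted upward relative to DMSO.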

Nuclear receptor subfamily 1 group I member 2 (Homo sapiens), sequence (O75469 whole entry, looked up, the tested form may be a part): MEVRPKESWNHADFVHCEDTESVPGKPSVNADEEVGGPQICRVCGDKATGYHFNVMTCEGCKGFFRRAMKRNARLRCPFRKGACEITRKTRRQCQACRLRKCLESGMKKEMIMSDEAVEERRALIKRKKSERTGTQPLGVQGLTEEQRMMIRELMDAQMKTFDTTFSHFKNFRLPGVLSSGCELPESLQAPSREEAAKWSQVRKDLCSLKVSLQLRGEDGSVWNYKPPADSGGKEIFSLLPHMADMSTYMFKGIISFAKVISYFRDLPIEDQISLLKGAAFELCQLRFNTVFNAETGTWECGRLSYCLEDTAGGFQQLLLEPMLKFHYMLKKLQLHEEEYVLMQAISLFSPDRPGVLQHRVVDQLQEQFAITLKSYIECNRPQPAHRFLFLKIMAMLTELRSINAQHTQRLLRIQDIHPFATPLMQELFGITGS
Retinoic acid receptor alpha (Homo sapiens), sequence (P10276 whole entry, looked up, the tested form may be a part): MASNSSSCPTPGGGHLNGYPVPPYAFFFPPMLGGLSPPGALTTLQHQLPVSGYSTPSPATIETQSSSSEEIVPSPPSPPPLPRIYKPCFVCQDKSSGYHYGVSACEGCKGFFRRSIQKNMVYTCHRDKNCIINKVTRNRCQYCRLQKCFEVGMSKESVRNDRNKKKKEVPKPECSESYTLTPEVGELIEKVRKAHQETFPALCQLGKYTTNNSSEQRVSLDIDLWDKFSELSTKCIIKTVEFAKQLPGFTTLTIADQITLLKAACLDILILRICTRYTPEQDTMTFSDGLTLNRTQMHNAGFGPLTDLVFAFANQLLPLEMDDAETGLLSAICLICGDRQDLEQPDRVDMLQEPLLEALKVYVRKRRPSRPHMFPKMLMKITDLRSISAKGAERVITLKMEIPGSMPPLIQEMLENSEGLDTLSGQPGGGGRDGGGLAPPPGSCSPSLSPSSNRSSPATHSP
human Retinoic Acid Receptor beta (RARb), RARB (gene 5915), sequence (P10826 whole entry, looked up, the tested form may be a part): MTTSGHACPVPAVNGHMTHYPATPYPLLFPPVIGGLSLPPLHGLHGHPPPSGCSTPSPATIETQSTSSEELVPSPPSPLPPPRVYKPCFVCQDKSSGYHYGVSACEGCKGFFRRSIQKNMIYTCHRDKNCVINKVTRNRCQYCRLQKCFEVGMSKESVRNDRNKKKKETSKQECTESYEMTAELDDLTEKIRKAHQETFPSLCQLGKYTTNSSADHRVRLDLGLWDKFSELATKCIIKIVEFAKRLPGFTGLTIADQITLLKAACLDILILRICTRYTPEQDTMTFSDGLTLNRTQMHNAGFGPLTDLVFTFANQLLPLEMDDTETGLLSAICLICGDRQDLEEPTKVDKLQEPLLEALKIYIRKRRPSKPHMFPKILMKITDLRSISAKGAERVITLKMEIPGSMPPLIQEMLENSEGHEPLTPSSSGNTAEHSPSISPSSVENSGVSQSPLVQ
Peroxisome proliferator-activated receptor gamma (Homo sapiens), sequence (P37231 whole entry, looked up, the tested form may be a part): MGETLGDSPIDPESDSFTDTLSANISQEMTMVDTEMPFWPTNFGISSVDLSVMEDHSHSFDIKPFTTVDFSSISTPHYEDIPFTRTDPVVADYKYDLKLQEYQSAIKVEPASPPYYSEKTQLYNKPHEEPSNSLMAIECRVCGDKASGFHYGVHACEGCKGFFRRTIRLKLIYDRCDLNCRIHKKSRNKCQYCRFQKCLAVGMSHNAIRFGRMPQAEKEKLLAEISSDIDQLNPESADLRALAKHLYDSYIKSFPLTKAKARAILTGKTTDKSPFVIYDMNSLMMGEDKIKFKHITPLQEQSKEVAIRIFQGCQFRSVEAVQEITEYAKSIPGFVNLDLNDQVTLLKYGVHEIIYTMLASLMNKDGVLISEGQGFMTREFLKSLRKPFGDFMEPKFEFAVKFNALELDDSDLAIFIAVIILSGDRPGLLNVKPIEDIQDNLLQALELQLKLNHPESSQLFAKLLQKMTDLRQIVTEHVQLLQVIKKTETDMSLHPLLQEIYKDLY
human Peroxisome Proliferator-activated Receptor alpha (PPARa), PPARA (gene 5465), sequence (Q07869 whole entry, looked up): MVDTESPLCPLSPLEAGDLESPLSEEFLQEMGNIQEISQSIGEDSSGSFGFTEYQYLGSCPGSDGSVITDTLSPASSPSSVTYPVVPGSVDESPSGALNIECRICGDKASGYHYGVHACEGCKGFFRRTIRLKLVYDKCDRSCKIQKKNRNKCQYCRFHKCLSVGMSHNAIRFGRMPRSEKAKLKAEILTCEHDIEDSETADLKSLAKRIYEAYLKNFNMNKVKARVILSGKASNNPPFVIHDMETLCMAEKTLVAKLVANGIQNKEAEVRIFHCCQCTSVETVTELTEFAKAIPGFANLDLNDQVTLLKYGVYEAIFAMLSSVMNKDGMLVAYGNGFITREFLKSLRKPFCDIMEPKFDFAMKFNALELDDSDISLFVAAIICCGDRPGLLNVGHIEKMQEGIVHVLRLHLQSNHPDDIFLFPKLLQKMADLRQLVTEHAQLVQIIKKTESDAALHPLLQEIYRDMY
human Peroxisome Proliferator-activated Receptor delta (PPARd), PPARD (gene 5467), sequence (Q03181 whole entry, looked up, the tested form may be a part): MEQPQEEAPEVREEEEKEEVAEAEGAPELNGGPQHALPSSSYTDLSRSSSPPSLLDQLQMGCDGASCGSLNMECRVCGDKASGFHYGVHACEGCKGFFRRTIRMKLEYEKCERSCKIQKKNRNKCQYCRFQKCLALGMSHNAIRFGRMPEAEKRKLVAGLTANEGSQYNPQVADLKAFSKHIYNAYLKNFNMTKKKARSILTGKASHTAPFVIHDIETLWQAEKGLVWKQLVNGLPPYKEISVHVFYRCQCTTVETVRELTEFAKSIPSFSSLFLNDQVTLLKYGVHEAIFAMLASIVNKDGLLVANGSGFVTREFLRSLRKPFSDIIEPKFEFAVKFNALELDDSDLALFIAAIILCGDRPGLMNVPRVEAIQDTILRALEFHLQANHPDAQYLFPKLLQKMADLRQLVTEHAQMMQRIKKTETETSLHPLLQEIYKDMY

Consider `COc1nc(C)nc(NC(=O)NS(=O)(=O)c2ccccc2CCC(F)(F)F)n1`, for which the outcome in [1], in [2], in test [3], in test [4], in test [5] and in [6] was inactive. In addition, the compound was classed as inactive in test [7], in test [8], in [9] and in test [10].

Regarding `COc1nc(NC(C)C)nc(NC(C)C)n1`, the result in [1], in test [2], in test [3], in [4], in test [5] and in [6] was inactive. The compound was classed as inactive in [7], in [8], in test [9] and in test [10].

As for `Cc1cc(Cl)ccc1OCC(=O)O`, the outcome in test [1], in test [2], in test [3], in test [5], in test [8] and in test [9] was inactive. Further, the compound was classed as inactive in test [10].

By AC50 is commonly meant the concentration at which the activity in the assay is half-maximal. On to `CC(C)(C)c1ccc(CSc2cnn(C(C)(C)C)c(=O)c2Cl)cc1`, for which the outcome in test [1], in test [3], in test [5], in [6], in test [7] and in [10] was inactive. For the same compound, the AC50 in test [2] is 0.782 µM (active); in test [8], 9.12 µM (active); in [9] it was 10.5 µM (active).

On to `N#CC(CCc1ccc(Cl)cc1)(Cn1cncn1)c1ccccc1` (stereo unspecified), for which the result in [1], in [2], in test [4], in test [5], in [6] and in test [7] was inactive. The result in test [9] and in test [10] was inactive. Further, the AC50 in test [8] is 14.1 µM (active).

For `Cc1c(F)c(F)c(COC(=O)C2C(/C=C(\Cl)C(F)(F)F)C2(C)C)c(F)c1F` (stereo unspecified), the result in test [1], in test [2], in test [3], in test [5], in test [6] and in test [9] was inactive. Further, the AC50 in test [7] is 36.7 µM (active); in test [8] it was 20 µM (active); in test [10] it was 22.6 µM (active).

Turning to `CCON=C(CC)C1=C(O)CC(c2c(C)cc(C)cc2C)CC1=O` (stereo unspecified), the result in [1], in [2], in [5], in test [6], in test [7] and in test [8] was inactive. The compound was called inactive in test [9] and in test [10].

Turning to `CC1COC(Cn2cncn2)(c2ccc(Oc3ccc(Cl)cc3)cc2Cl)O1` (stereo unspecified), the AC50 in test [1] is 29.8 µM (active); in test [2], 32.9 µM (active); in [5], 36.2 µM (active); in test [8], 24.6 µM (active). The result in [4], in test [6], in test [7], in test [9] and in test [10] was inactive.

For `COP(=S)(OC)Oc1nc(Cl)c(Cl)cc1Cl`, the result in test [1], in test [2], in [5], in [6], in [7] and in test [10] was inactive. In addition, the results for the AC50 in test [8] and in test [9] were 31.9 µM (active) and 16 µM (active), respectively.

Turning to `COC(=O)C=C(C)OP(=O)(OC)OC`, the result in test [1], in test [2], in [4], in test [5], in test [6] and in test [7] was inactive. Moreover, the result in test [8], in test [9] and in test [10] was inactive.

For `COC(=O)c1ccccc1C(=O)OC`, the outcome in test [1], in test [2], in [3], in [5], in test [6] and in [7] was inactive. The result in [8], in test [9] and in [10] was inactive.

With `CC(Oc1ccc(Cl)cc1Cl)C(=O)O` (stereo unspecified), the result in test [1], in test [2], in [3], in [5], in [6] and in [7] was inactive. Moreover, the outcome in test [8] and in test [10] was inactive. The half-maximal activity concentration (AC50) in test [9] was 39.1 µM (active).

Take `O=C(O)c1nc(Cl)ccc1Cl`: the outcome in test [1], in test [2], in test [3], in test [5], in [8] and in [10] was inactive.

For `CCNc1nc(Cl)nc(NCC)n1`, the result in test [1], in test [2], in test [3], in test [5], in test [6] and in test [7] was inactive. In addition, the outcome in test [8], in test [9] and in test [10] was inactive.
